# Laboratory results taken from the antibiotic and cytotoxicity screens of Wong et al. (2023).
# The campaign covered roughly 39,000 compounds. About 3,300 (8.5%) were called active. The sample as a whole holds a higher share of actives than the screen did.
# Test system: HepG2
# Experiment: cytotoxicity call (relative viability < 0.9)
# Settings: 10 µM
row,SMILES,cytotoxicity call
1,C[C@@H]1CN([C@H](C)CO)C(=O)c2cc(NS(=O)(=O)c3cn(C)cn3)ccc2O[C@@H](C)CCCCO[C@H]1CN(C)S(=O)(=O)c1cn(C)cn1,inactive
2,C[C@@H]1CCCCO[C@H](CN(C)Cc2ccc(C(F)(F)F)cc2)[C@@H](C)CN([C@@H](C)CO)C(=O)c2cc(NC(=O)CCC(F)(F)F)ccc2O1,inactive
3,Cc1c(CN2CCC(Nc3ncnc4sc(CC(F)(F)F)cc34)CC2)ccc2c1cc(C#N)n2Cc1cn[nH]c1,active
4,Cc1noc(C)c1NC(=O)Nc1ccc2c(c1)CC(=O)N([C@H](C)CO)C[C@H](C)[C@@H](CN(C)C(=O)NC(C)C)O2,inactive
5,C[C@@H]1CCCCO[C@@H](CN(C)C(=O)Cc2ccccc2)[C@H](C)CN([C@@H](C)CO)C(=O)c2cc(NC(=O)Nc3ccc(C(F)(F)F)cc3)ccc2O1,inactive
6,C[C@H](CO)N1C[C@H](C)[C@H](CN(C)S(=O)(=O)c2cn(C)cn2)Oc2c(NC(=O)Nc3ccc(F)cc3)cccc2C1=O,inactive
7,CC1=C(/C=C/C(C)=C/C=C/C(C)=C/C=C/C=C(C)/C=C/C=C(C)/C=C/C2=C(C)C(=O)[C@@H](O)CC2(C)C)C(C)(C)C[C@H](O)C1=O,inactive
8,COCC(=O)N(C)C[C@H]1Oc2cc(C#CCC3CCCC3)ccc2S(=O)(=O)N([C@@H](C)CO)C[C@H]1C,inactive
9,C[C@@H]1CN([C@H](C)CO)S(=O)(=O)c2ccc(Br)cc2O[C@H]1CN(C)Cc1cccc(C(=O)O)c1,inactive
10,FC(F)Oc1cccc2cccnc12,inactive
11,CN1CCN(C(=O)C[C@@H]2CC[C@H]3[C@@H](COC[C@H](O)CN3CC3CCCC3)O2)CC1,inactive
12,C[C@H]1CCCCO[C@@H](CN(C)C(=O)Cc2ccccc2)[C@@H](C)CN([C@@H](C)CO)C(=O)c2cc(NS(=O)(=O)c3ccc(F)cc3)ccc2O1,active
13,Cc1ccc(S(=O)(=O)Nc2ccc3c(c2)CC(=O)N([C@H](C)CO)C[C@@H](C)[C@@H](CN(C)Cc2ccc(-c4ccccc4)cc2)O3)cc1,active
14,C[C@@H]1CCCCO[C@@H](CN(C)S(=O)(=O)c2ccc(Cl)cc2)[C@@H](C)CN([C@@H](C)CO)C(=O)c2cc(NC(=O)c3ccncc3)ccc2O1,inactive
15,Cc1ccc(S(=O)(=O)NCC[C@H]2CC[C@@H](NS(=O)(=O)c3ccccc3Cl)[C@@H](CO)O2)cc1,inactive
16,C[C@H]1CN([C@@H](C)CO)C(=O)c2cccc(NC(=O)Nc3ccccc3)c2O[C@@H]1CN(C)C(=O)Nc1ccc(C(F)(F)F)cc1,inactive
17,COc1ccc(S(=O)(=O)N(C)C[C@H]2Oc3ccc(NC(=O)CCC(F)(F)F)cc3CC(=O)N([C@H](C)CO)C[C@@H]2C)cc1,inactive
18,Cc1ccc(S(=O)(=O)N(C)C[C@@H]2Oc3cc(C#Cc4ccccc4)ccc3S(=O)(=O)N([C@H](C)CO)C[C@@H]2C)cc1,inactive
19,C[C@H](C(=O)N(C)C[C@H]1OCc2ccccc2-c2c(n(C)c3ccccc23)C(=O)N([C@@H](C)CO)C[C@H]1C)c1ccccc1,inactive
20,COc1ccc2c3c([nH]c2c1)[C@H](CO)N(C[C@]13CN(Cc2ccccc2)C1)S(=O)(=O)c1cn(cn1)C,inactive
21,CC(C)CC#Cc1ccc2c(c1)O[C@H](CN(C)C(=O)C1CCOCC1)[C@H](C)CN([C@@H](C)CO)S2(=O)=O,inactive
22,C[C@H]1CN([C@@H](C)CO)S(=O)(=O)c2ccc(C#CCN(C)C)cc2O[C@H]1CN(C)S(C)(=O)=O,inactive
23,COc1c(O[C@@H]2O[C@H](CO)[C@@H](O)[C@H](O)[C@H]2O)cc2oc(-c3ccc(O)c(O)c3)c(O)c(=O)c2c1O,inactive

row,SMILES,cytotoxicity call
1,COc1ccc(NC(=O)N(C)C[C@H]2OCCCC[C@@H](C)Oc3ccc(NS(=O)(=O)c4cccs4)cc3C(=O)N([C@H](C)CO)C[C@@H]2C)cc1,inactive
2,C#CCOC(=O)[C@@H]1[C@@H](C(=O)O)[C@@H]2C=C[C@@H]1C2,inactive
3,C[C@@H]1CN([C@H](C)CO)C(=O)Cc2cc(NC(=O)Nc3ccccc3)ccc2O[C@@H]1CN(C)Cc1ccc(Oc2ccccc2)cc1,active
4,COCC(=O)N(C)C[C@@H]1Oc2cc(C#Cc3cccnc3)ccc2S(=O)(=O)N([C@H](C)CO)C[C@@H]1C,inactive
5,C[C@@H]1CN([C@@H](C)CO)C(=O)c2cc(/C=C/c3ccccc3)cnc2O[C@H]1CN(C)C(=O)c1cnccn1,inactive
6,NCCc1nc(-c2ccccc2)cs1,inactive
7,C[C@H](CO)N1C[C@H](C)[C@H](CN(C)S(=O)(=O)c2ccc(Cl)cc2)OCCCC[C@H](C)Oc2ccc(NS(=O)(=O)c3ccccc3)cc2C1=O,active
8,C[C@H](CO)N1C[C@H](C)[C@H](CN(C)S(=O)(=O)c2ccc(F)cc2)OCCCC[C@H](C)Oc2ccc(NC(=O)Cc3ccccc3)cc2C1=O,inactive
9,C[C@H]1CN([C@@H](C)CO)C(=O)Cc2cc(NC(=O)CCC(F)(F)F)ccc2O[C@H]1CN(C)Cc1ccc(C(=O)Nc2ccccc2N)cc1,active
10,C[C@@H]1CCCCO[C@@H](CN(C)C(=O)Nc2ccc(C(F)(F)F)cc2)[C@H](C)CN([C@@H](C)CO)C(=O)c2cc(NS(=O)(=O)c3ccccc3)ccc2O1,inactive
11,CN1CCc2c(c3ccccc3n2Cc2ccccc2)C1,active
12,CCC(=O)OC1(C(=O)SCF)C(C)CC2C3CC(F)C4=CC(=O)C=CC4(C)C3(F)C(O)CC21C (stereo unspecified),inactive
13,Cc1cccn2c(=O)c3cc(S(=O)(=O)c4ccc(Br)cc4)c(=N)n(CCCN4CCOCC4)c3nc12,inactive
14,C[C@@H]1CCCCO[C@@H](CN(C)S(=O)(=O)c2cccs2)[C@@H](C)CN([C@H](C)CO)C(=O)c2cc(NS(=O)(=O)c3ccc(Cl)cc3)ccc2O1,inactive
15,C[C@@H]1CN([C@H](C)CO)C(=O)c2c(c3ccccc3n2C)-c2ccccc2CO[C@H]1CN(C)Cc1ccccc1,active
16,CC(C)(C(=O)O)c1ccc(C(O)CCCN2CCC(C(O)(c3ccccc3)c3ccccc3)CC2)cc1.Cl (stereo unspecified),inactive
17,COc1ccc(S(=O)(=O)N(C)C[C@H]2OCCCC[C@@H](C)Oc3ccc(NC(=O)c4ccccc4)cc3C(=O)N([C@@H](C)CO)C[C@@H]2C)cc1,inactive
18,Cc1noc(C)c1S(=O)(=O)Nc1ccc2c(c1)C(=O)N([C@@H](C)CO)C[C@@H](C)[C@H](CN(C)C(=O)Nc1cccc3ccccc13)OCCCC[C@H](C)O2,inactive
19,C[C@@H]1CN([C@@H](C)CO)C(=O)c2cc(NC(=O)CCN3CCOCC3)ccc2O[C@@H]1CN(C)S(=O)(=O)c1ccccc1,inactive
20,C[C@@H]1CN([C@@H](C)CO)C(=O)c2cc(NC(=O)Cc3ccccc3)ccc2O[C@@H](C)CCCCO[C@@H]1CN(C)C(=O)Nc1cccc2ccccc12,active
21,Cc1coc(C)c1C(=O)O[C@@H]1O[C@@H](C)[C@H](O)[C@@H](O)[C@H]1O,active
22,C[C@H](CO)N1C[C@H](C)[C@@H](CN(C)C(=O)Nc2ccc3c(c2)OCO3)Oc2c(NS(=O)(=O)c3cn(C)cn3)cccc2C1=O,inactive
23,NC(=O)c1cc2ccccc2nc1C(N)=O,inactive
